# Tests used:
# Test in all cases: DAPPL (digital affinity profiling via proximity ligation, sequencing); 10 mM Tris-HCl pH 7.5, 50 mM NaCl, 1 mM DTT, 4% glycerol, room temperature, 30 min; GST-TFs on glutathione beads, 16-mer random dsDNA library, 0.1% formaldehyde crosslink after washing; high values mean tight binding
# Conditions in all cases: protein: recombinant; tags: N-terminal GST; dsDNA, one strand shown
# [1] = biological target: T1, FLI1 (Homo sapiens, UniProt Q01543 1-452)
# T1 sequence: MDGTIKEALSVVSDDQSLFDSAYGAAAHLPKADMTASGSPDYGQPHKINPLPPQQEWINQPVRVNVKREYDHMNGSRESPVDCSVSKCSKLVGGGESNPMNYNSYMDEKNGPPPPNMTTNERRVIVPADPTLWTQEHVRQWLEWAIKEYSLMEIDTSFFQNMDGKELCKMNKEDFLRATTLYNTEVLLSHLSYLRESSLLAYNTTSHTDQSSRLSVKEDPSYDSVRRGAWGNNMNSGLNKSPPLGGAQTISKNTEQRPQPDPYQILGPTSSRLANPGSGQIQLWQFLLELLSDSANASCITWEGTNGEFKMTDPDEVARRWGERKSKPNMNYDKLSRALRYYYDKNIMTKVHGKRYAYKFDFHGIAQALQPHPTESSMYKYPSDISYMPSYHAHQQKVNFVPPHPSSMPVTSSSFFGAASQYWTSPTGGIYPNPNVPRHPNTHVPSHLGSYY
# Method in brief: (§1)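 Pools were built from human transcription factors expressed in yeast as GST fusions, captured on glutathione beads and DNA-barcoded, along with a tag-only sample. Incubation with 200 nmole of a 16-mer random double-stranded DNA library lasted 30 min at room temperature in Tris/NaCl/DTT/glycerol buffer, and was followed by washing, 0.1% formaldehyde crosslinking, proximity ligation, PCR amplification and Illumina NextSeq500 sequencing. Binding signal is the quotient of each hexamer's read frequency for a factor and its frequency for the tag-only sample.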
# [2] = biological target: T2, ELK1 (Homo sapiens, UniProt P19419 1-428)
# T2 sequence: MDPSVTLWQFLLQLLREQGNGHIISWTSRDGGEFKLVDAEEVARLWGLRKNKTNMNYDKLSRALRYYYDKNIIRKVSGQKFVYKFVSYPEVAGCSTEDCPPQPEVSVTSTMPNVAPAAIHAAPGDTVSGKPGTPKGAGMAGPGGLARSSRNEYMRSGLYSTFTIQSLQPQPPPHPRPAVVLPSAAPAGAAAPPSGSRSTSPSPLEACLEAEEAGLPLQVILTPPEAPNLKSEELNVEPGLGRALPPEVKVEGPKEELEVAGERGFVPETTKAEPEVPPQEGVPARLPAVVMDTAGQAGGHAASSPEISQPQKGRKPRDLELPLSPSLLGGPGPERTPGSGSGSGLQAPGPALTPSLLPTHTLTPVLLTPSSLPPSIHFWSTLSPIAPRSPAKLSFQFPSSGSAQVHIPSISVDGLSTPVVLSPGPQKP
# Method in brief: as §1
# [3] = biological target: T3, GABPA (Homo sapiens, UniProt Q06546 1-454)
# T3 sequence: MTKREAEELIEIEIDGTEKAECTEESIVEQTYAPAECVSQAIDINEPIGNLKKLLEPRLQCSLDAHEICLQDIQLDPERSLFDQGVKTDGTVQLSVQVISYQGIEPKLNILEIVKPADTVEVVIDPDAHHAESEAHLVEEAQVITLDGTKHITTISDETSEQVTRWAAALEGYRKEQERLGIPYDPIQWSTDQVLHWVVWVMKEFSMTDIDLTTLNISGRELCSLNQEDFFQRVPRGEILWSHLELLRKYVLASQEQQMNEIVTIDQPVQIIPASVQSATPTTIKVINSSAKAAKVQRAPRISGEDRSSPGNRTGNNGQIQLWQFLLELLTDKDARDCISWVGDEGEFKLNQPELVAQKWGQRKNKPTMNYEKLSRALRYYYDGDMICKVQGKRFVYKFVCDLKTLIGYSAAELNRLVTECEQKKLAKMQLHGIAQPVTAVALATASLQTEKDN
# Method in brief: as §1
# [4] = biological target: T4, ERG (Homo sapiens, UniProt P11308 1-479)
# T4 sequence: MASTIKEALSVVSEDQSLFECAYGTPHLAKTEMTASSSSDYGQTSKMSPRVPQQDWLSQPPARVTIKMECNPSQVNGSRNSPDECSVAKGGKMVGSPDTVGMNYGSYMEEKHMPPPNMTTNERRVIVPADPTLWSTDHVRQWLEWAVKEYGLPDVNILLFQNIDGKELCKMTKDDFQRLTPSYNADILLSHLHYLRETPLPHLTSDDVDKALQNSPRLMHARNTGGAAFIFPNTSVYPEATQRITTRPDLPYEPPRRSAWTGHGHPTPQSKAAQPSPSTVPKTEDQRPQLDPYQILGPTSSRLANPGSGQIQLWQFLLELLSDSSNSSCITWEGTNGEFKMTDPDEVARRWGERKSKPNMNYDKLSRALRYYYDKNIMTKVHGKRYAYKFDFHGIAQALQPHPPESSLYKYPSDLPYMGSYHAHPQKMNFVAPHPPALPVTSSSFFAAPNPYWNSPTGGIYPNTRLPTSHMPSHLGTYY
# Method in brief: as §1
# [5] = biological target: ELF1 (Homo sapiens, UniProt P32519 1-619)
# Method in brief: as §1
# [6] = biological target: T5, EHF (Homo sapiens, UniProt Q9NZC4 1-300)
# T5 sequence: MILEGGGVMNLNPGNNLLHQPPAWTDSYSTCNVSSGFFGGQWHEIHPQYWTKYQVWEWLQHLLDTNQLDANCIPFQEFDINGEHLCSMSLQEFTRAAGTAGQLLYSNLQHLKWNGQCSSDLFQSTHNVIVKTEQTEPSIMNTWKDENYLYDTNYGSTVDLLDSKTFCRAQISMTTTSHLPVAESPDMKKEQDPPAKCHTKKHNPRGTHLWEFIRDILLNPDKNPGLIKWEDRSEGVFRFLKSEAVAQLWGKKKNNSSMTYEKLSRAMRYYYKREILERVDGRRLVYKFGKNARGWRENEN
# Method in brief: as §1
# [7] = biological target: SPI1 (Homo sapiens, UniProt P17947 1-270)
# Method in brief: as §1
# [8] = biological target: SPIB (Homo sapiens, UniProt Q01892 1-262)
# Method in brief: as §1
# [9] = biological target: T6, ELK3 (Homo sapiens, UniProt P41970 1-407)
# T6 sequence: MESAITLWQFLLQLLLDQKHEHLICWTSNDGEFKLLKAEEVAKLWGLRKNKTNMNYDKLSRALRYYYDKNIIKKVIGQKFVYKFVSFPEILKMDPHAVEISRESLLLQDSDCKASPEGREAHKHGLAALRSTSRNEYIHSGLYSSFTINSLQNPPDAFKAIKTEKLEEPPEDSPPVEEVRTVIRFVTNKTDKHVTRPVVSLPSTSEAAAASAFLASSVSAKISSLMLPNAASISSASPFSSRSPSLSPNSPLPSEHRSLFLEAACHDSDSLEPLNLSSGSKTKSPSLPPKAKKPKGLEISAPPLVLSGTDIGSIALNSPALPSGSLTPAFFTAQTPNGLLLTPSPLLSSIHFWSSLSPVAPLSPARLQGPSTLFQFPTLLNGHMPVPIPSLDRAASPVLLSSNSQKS
# Method in brief: as §1
# Chain of ELF1 (P32519 whole entry): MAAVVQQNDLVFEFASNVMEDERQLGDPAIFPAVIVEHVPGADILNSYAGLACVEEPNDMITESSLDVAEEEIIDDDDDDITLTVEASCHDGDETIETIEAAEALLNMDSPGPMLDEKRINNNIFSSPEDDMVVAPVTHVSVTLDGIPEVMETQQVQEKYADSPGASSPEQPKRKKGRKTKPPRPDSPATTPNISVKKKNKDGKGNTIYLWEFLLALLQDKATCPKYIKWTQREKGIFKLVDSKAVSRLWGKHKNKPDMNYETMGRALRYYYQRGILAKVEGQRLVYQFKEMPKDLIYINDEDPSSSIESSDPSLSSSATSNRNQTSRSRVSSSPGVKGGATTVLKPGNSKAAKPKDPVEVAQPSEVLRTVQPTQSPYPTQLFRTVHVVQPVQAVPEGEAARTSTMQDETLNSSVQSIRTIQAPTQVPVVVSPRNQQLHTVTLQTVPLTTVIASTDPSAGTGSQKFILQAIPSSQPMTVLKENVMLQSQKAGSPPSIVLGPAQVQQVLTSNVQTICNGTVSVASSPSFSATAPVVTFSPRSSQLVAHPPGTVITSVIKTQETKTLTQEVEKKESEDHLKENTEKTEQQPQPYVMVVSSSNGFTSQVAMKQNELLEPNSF
# Chain of SPIB (Q01892 whole entry): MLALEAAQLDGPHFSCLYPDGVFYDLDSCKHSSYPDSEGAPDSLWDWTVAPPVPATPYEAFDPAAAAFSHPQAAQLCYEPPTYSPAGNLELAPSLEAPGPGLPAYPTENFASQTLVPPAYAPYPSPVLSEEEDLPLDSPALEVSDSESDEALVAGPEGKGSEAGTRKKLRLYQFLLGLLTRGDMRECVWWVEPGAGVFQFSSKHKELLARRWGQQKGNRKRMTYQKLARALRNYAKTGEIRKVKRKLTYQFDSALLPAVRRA
sequence,measurement,setting,value
CCCTGT,binding signal,[1],"1.18 fold enrichment (6-mer frequency, TF over GST control)"
same,binding signal,[2],"1.02 fold enrichment (6-mer frequency, TF over GST control)"
same,binding signal,[3],"1.2 fold enrichment (6-mer frequency, TF over GST control)"
same,binding signal,[4],"1.21 fold enrichment (6-mer frequency, TF over GST control)"
same,binding signal,[5],"1.17 fold enrichment (6-mer frequency, TF over GST control)"
same,binding signal,[6],"1.09 fold enrichment (6-mer frequency, TF over GST control)"
same,binding signal,[7],"1.07 fold enrichment (6-mer frequency, TF over GST control)"
same,binding signal,[8],"1.12 fold enrichment (6-mer frequency, TF over GST control)"
GAAGTA,binding signal,[1],"1.88 fold enrichment (6-mer frequency, TF over GST control)"
same,binding signal,[2],"2.23 fold enrichment (6-mer frequency, TF over GST control)"
same,binding signal,[3],"1.68 fold enrichment (6-mer frequency, TF over GST control)"
same,binding signal,[4],"2.03 fold enrichment (6-mer frequency, TF over GST control)"
same,binding signal,[5],"1.84 fold enrichment (6-mer frequency, TF over GST control)"
same,binding signal,[6],"2.13 fold enrichment (6-mer frequency, TF over GST control)"
same,binding signal,[7],"2.32 fold enrichment (6-mer frequency, TF over GST control)"
same,binding signal,[8],"1.95 fold enrichment (6-mer frequency, TF over GST control)"
same,binding signal,[9],"2.1 fold enrichment (6-mer frequency, TF over GST control)"
ATTCAG,binding signal,[1],"1.02 fold enrichment (6-mer frequency, TF over GST control)"
same,binding signal,[2],"1.11 fold enrichment (6-mer frequency, TF over GST control)"
same,binding signal,[3],"1.17 fold enrichment (6-mer frequency, TF over GST control)"
same,binding signal,[4],"1.14 fold enrichment (6-mer frequency, TF over GST control)"
same,binding signal,[5],"1.09 fold enrichment (6-mer frequency, TF over GST control)"
same,binding signal,[6],"1.1 fold enrichment (6-mer frequency, TF over GST control)"
same,binding signal,[7],"1.16 fold enrichment (6-mer frequency, TF over GST control)"
same,binding signal,[8],"1.02 fold enrichment (6-mer frequency, TF over GST control)"
same,binding signal,[9],"1.16 fold enrichment (6-mer frequency, TF over GST control)"
TGTGCA,binding signal,[1],"1 fold enrichment (6-mer frequency, TF over GST control)"
same,binding signal,[2],"1.09 fold enrichment (6-mer frequency, TF over GST control)"
same,binding signal,[3],"1.08 fold enrichment (6-mer frequency, TF over GST control)"
same,binding signal,[4],"1.16 fold enrichment (6-mer frequency, TF over GST control)"
same,binding signal,[5],"1.08 fold enrichment (6-mer frequency, TF over GST control)"
same,binding signal,[6],"1.14 fold enrichment (6-mer frequency, TF over GST control)"
same,binding signal,[7],"1.08 fold enrichment (6-mer frequency, TF over GST control)"
same,binding signal,[8],"1.18 fold enrichment (6-mer frequency, TF over GST control)"
CCGGTT,binding signal,[1],"1.88 fold enrichment (6-mer frequency, TF over GST control)"
same,binding signal,[2],"2.1 fold enrichment (6-mer frequency, TF over GST control)"
same,binding signal,[3],"1.89 fold enrichment (6-mer frequency, TF over GST control)"
same,binding signal,[4],"2.2 fold enrichment (6-mer frequency, TF over GST control)"
same,binding signal,[5],"1.96 fold enrichment (6-mer frequency, TF over GST control)"
same,binding signal,[6],"1.97 fold enrichment (6-mer frequency, TF over GST control)"
same,binding signal,[7],"2.11 fold enrichment (6-mer frequency, TF over GST control)"
same,binding signal,[8],"1.97 fold enrichment (6-mer frequency, TF over GST control)"
same,binding signal,[9],"2.26 fold enrichment (6-mer frequency, TF over GST control)"
AAAAGG,binding signal,[1],"1.1 fold enrichment (6-mer frequency, TF over GST control)"
same,binding signal,[2],"1.05 fold enrichment (6-mer frequency, TF over GST control)"
same,binding signal,[3],"1.25 fold enrichment (6-mer frequency, TF over GST control)"
same,binding signal,[4],"1.13 fold enrichment (6-mer frequency, TF over GST control)"
same,binding signal,[5],"1.1 fold enrichment (6-mer frequency, TF over GST control)"
same,binding signal,[6],"1.1 fold enrichment (6-mer frequency, TF over GST control)"
same,binding signal,[7],"1.48 fold enrichment (6-mer frequency, TF over GST control)"
same,binding signal,[8],"1.1 fold enrichment (6-mer frequency, TF over GST control)"
CCGAAA,binding signal,[1],"1.25 fold enrichment (6-mer frequency, TF over GST control)"
same,binding signal,[2],"1.23 fold enrichment (6-mer frequency, TF over GST control)"
same,binding signal,[3],"1.33 fold enrichment (6-mer frequency, TF over GST control)"
same,binding signal,[4],"1.2 fold enrichment (6-mer frequency, TF over GST control)"
same,binding signal,[5],"1.25 fold enrichment (6-mer frequency, TF over GST control)"
same,binding signal,[6],"1.22 fold enrichment (6-mer frequency, TF over GST control)"
same,binding signal,[7],"1.21 fold enrichment (6-mer frequency, TF over GST control)"
same,binding signal,[8],"1.26 fold enrichment (6-mer frequency, TF over GST control)"

# From PMC7862700, “An all-to-all approach to the identification of sequence-specific readers for epigenetic DNA modifications on cytosine”
